Results filed as inconclusive are left out. Activity calls are given as the source filed them. Unless noted, calls follow the shape of the dose curve; as a rule, active = well fitted curve in the direction sought with a large enough effect; inconclusive = small, poorly fitted or top-dose-only effect, or another doubt; inactive = no such curve, though single readings can be large; an effect the other way counts as inactive or inconclusive.
How the values were obtained:
[1] = target: Muscarinic acetylcholine receptor M1 (Rattus norvegicus) (UniProt P08482); experiment: qHTS Assay for Antagonists of Acetylcholine Muscarinic M1 Receptor: Kinetic Measurement of Intracellular Calcium Response (AID 943); also: nearly all actives have a fitted effect of over 75% in size; also: potency is read from the fitted curve at half-maximal effect
Chain of Muscarinic acetylcholine receptor M1 (Rattus norvegicus) (P08482 whole entry, looked up): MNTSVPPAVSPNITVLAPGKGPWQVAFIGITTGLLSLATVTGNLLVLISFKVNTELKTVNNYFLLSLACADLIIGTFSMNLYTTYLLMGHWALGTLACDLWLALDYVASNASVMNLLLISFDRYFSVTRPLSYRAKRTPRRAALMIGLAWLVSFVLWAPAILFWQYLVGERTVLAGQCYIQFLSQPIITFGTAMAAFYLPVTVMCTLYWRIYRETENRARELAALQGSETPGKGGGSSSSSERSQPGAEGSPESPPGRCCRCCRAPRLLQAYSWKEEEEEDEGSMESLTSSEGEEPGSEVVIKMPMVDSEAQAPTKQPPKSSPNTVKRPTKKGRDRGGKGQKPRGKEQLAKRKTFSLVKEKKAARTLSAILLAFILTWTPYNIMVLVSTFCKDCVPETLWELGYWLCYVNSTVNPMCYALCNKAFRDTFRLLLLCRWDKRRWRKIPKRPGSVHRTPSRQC
In short: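 Rat M1-CHO cells, 2000/well, overnight → Fluo-4 no-wash dye with probenecid, 1 h 37C → compound 10 min, room temp → basal read 6 s → carbachol EC80 (100 nM) → 4 min kinetic read; peak/basal.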

[2] = target: Pyruvate kinase (Leishmania mexicana) (UniProt Q27686); experiment: qHTS Validation Assay for Inhibitors of Leishmania Mexicana Pyruvate Kinase (AID 945);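 also: 0% = DMSO only neutral control wells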
Chain of Pyruvate kinase (Leishmania mexicana) (Q27686 2-499 E452W): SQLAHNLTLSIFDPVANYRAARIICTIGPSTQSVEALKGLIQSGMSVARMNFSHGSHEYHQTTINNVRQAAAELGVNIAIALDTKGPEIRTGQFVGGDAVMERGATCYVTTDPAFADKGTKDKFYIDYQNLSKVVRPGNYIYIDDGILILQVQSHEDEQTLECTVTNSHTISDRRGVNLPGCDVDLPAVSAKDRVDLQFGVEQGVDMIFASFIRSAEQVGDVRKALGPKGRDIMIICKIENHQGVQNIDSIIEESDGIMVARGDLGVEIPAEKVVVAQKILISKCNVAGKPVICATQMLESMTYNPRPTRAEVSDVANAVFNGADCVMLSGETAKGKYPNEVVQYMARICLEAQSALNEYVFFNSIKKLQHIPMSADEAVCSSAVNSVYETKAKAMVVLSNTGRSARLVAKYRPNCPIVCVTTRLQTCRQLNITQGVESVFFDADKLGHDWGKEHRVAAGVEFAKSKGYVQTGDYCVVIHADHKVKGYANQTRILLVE
In short: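 Compounds are tested as eight-point concentration series. Reactions contain 0.2 nM LmPYK E451W, 0.5 mM PEP, 0.1 mM ADP, 7 mM MgCl2 and 50 mM KCl at pH 7.2, run 1 h at room temperature, then read by PKLight luminescence.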

[3] = target: Pyruvate kinase PKM (Homo sapiens) (UniProt P14618); experiment: qHTS Assay for Activators of Human Muscle Pyruvate Kinase (AID 954; active = well fitted curve in the direction sought with a large enough effect, not every such curve was filed as active;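 also: 0% = uninhibited enzyme and -100% = no enzyme or full thiadiazolimine inhibition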)
Chain of Pyruvate kinase PKM (Homo sapiens) (P14618 whole entry, looked up): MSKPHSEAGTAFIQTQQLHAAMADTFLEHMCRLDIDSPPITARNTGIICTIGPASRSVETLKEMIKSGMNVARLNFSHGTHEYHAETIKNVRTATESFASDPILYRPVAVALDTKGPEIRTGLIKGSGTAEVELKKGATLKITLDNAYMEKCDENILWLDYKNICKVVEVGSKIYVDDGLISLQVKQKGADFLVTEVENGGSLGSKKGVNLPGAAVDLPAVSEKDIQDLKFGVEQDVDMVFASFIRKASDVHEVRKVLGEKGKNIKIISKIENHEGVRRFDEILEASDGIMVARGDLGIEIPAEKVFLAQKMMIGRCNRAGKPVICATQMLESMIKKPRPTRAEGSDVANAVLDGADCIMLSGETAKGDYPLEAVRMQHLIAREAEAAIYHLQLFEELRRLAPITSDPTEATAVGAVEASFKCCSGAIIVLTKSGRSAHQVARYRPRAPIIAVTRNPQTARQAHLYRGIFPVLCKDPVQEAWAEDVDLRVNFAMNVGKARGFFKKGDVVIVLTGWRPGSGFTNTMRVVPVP
In short: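 Human PKM2 activity is measured as ATP generation, detected by luciferase-coupled luminescence. The enzyme (0.1 nM) acts on 0.5 mM PEP and 0.1 mM ADP for 1 h at ambient temperature; data are normalized to uninhibited and full-inhibition wells.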

[4] = target: Alpha-galactosidase A (Homo sapiens) (UniProt P06280); experiment: Counterscreen for Glucocerebrosidase Inhibitors: qHTS Assay for Human alpha-Galactosidase at pH 4.5 (AID 992); also: 0% is about no effect
In short: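 Quantitative HTS: compounds tested from 0.7 nM up to 77 uM against 2 nM enzyme with 80 uM 4-MU alpha-D-galactopyranoside. The 20 min room-temperature reaction is stopped with 1M NaOH/1M glycine, pH 10.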

[5] = target: alpha-glucosidase (Oryza sativa, rice) (UniProt Q653V4); experiment: Counterscreen for Glucocerebrosidase Inhibitors: qHTS Assay for Rice alpha-Glucosidase at pH 5.0 (AID 997);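 also: 0% = full activity with enzyme and -100% = basal without enzyme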
In short: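 Rice alpha-glucosidase (4 nM final) with 400 uM 4-methylumbelliferyl-alpha-D-glucopyranoside in citrate buffer pH 5.0, 20 min at room temperature, stopped at pH 10; fluorescence 365/440 nm, compounds 0.7 nM–77 uM, AC50 from Hill fits.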

[6] = qHTS Assay for Identification of Small Molecule Agonists for Hypoxia Response Element Signaling Pathway (AID 914; active = well fitted activation curve with a large enough effect in the signal ratio, with a control signal flat, not every such curve was filed as active; the % refers to the signal ratio; also: potency is read from the fitted curve at half-maximal effect); conditions: ME-180 (cervical carcinoma) HRE-bla reporter, beta-lactamase ratio, CoCl2, 17 h; activation: stronger effect = higher value
In short: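 A beta-lactamase reporter under hypoxia response element control in ME-180 cells served as the system. Compound titrations plus EC50 CoCl2 ran 17 h at 37 degrees Celsius; AC50 values were fitted from %Activity.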

[7] = target: Androgen receptor (Homo sapiens) (UniProt P10275); experiment: qHTS assay for small molecule agonists of androgen receptor signaling (AID 588515; active = well fitted curve in the direction sought with a large enough effect in the signal ratio, with a control signal flat; the % refers to the signal ratio; also: % is scaled to controls: 0 for no effect and ±100 for the full control effect); conditions: AR-UAS-bla HEK293, beta-lactamase ratio, agonist 16 h; stronger effect = higher value
Chain of Androgen receptor (Homo sapiens) (P10275 whole entry, looked up): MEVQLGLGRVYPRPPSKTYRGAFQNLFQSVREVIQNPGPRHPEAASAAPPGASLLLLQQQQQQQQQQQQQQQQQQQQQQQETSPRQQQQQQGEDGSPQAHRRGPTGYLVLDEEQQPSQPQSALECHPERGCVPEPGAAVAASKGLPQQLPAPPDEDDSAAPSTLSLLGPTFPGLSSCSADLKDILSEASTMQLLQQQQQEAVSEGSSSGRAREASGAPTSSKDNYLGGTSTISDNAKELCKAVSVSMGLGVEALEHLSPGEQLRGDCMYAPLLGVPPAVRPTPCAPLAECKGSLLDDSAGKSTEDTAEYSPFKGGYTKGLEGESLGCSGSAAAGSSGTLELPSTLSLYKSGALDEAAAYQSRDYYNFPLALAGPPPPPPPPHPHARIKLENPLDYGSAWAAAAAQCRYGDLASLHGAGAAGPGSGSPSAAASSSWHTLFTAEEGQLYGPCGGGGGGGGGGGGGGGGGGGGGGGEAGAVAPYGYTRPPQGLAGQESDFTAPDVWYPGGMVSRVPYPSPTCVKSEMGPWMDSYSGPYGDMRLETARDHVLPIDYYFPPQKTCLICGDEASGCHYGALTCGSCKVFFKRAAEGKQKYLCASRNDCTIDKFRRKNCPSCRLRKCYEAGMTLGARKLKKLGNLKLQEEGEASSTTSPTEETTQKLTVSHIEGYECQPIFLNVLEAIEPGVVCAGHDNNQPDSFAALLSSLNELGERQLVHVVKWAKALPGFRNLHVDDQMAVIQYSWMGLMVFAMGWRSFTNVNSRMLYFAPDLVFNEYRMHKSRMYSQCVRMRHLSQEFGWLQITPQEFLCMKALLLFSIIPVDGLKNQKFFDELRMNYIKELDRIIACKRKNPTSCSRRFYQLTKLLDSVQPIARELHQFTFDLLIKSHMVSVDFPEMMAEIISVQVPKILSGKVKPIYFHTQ
In short: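 EC50 and efficacy came from Hill fits of titrations (up to 92 uM) normalized to 30 nM R1881 as 100% and DMSO as 0%. Compound exposure was 16 h at 37 C on AR-UAS-bla HEK293 cells, with a 405/460/530 nm CCF4 fluorescence read.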

[8] = target: Androgen receptor (Homo sapiens) (UniProt P10275); experiment: qHTS assay for small molecule antagonists of androgen receptor signaling (AID 588516; active = well fitted curve in the direction sought with a large enough effect in the signal ratio, with a control signal flat, not every such curve was filed as active; the % refers to the signal ratio; also: % is scaled to controls: 0 for no effect and ±100 for the full control effect)
In short: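 Antagonist mode: inhibition of R1881-stimulated (10 nM final) bla reporter in GeneBLAzer AR HEK 293 cells, 16 h at 37C, compounds titrated. IC50 and efficacy from Hill-equation fits of 405/460–530 nm FRET ratios.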

[9] = target: Vitamin D3 receptor (Homo sapiens) (UniProt P11473); experiment: qHTS assay for small molecule agonists of vitamin D receptor signaling (AID 588543; calls by dose curve;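 also: 0% = DMSO basal and 100% = reference agonist control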)
Chain of Vitamin D3 receptor (Homo sapiens) (P11473 whole entry, looked up): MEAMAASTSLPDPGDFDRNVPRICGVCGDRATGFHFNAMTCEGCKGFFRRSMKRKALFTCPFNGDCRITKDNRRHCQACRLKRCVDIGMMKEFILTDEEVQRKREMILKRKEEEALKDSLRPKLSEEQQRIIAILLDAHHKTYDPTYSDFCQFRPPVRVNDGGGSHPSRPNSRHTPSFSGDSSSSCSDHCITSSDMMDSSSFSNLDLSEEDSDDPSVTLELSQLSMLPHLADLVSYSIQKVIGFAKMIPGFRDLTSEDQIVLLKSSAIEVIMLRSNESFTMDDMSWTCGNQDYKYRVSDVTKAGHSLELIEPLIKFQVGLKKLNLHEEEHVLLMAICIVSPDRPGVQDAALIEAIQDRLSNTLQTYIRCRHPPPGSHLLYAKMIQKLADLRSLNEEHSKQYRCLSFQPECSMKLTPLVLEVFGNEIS
In short: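 Agonist-mode beta-lactamase reporter: HEK293T VDR-UAS-bla cells in charcoal-stripped 2% FBS, compound series 16 h 37 C, CCF4 2 h RT. EC50 from Hill fit, scaled against DMSO and 50 nM calcitriol control.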

[10] = target: Thyroid hormone receptor beta (Homo sapiens) (UniProt P10828); experiment: qHTS assay for small molecule agonists of thyroid hormone receptor beta signaling (AID 588545; calls by dose curve;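 also: 0% = DMSO only and 100% = 10 nM T3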)
Chain of Thyroid hormone receptor beta (Homo sapiens) (P10828 whole entry, looked up): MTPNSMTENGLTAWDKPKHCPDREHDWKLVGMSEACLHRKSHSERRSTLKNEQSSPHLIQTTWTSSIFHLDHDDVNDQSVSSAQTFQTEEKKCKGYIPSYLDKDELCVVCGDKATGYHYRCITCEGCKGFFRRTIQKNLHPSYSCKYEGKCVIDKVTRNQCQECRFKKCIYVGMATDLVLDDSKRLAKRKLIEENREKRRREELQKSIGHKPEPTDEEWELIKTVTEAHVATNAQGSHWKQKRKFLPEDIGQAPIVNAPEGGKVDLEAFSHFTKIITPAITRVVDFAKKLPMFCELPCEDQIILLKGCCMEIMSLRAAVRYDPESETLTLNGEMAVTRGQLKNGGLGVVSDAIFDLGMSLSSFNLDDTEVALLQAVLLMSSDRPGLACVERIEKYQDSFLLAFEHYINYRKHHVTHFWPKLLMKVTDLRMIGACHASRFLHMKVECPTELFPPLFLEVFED
In short: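 Efficacy and EC50 values derive from Hill fits of qHTS titration data, normalized to 10 nM T3 and DMSO-only wells. HEK 293 reporter cells were stimulated for 18 hrs at 37 C, with beta-lactamase activity measured by CCF4 fluorescence.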

[11] = qHTS assay for small molecule antagonists of retinoid X receptor alpha signaling (AID 588546; active = well fitted inhibition curve with a large enough effect in the signal ratio, with a control signal flat, not every such curve was filed as active; the % refers to the signal ratio;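 also: cells stimulated with 9-cis-retinoic acid as agonist; % is scaled to controls: 0 for no effect and ±100 for the full control effect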); conditions: HEK293T RXRa-UAS-bla, beta-lactamase ratio, antagonist mode; measured here: W530 green channel, cytotoxicity proxy
In short: (§1)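 Beta-lactamase reporter inhibition, read as CCF4 fluorescence ratio (ex 405, em 460/530 nm) after 2 h at RT. HEK293T UAS-bla cells, 2500/well, were stimulated with 9-cis-RA at 500 or 100 nM final alongside test compound for 18 h at 37 C.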

[12] = target: Retinoic acid receptor RXR-alpha (Homo sapiens) (UniProt P19793); experiment: as above; conditions: HEK293T RXRa-UAS-bla, beta-lactamase ratio, antagonist mode
Chain of Retinoic acid receptor RXR-alpha (Homo sapiens) (P19793 whole entry, looked up): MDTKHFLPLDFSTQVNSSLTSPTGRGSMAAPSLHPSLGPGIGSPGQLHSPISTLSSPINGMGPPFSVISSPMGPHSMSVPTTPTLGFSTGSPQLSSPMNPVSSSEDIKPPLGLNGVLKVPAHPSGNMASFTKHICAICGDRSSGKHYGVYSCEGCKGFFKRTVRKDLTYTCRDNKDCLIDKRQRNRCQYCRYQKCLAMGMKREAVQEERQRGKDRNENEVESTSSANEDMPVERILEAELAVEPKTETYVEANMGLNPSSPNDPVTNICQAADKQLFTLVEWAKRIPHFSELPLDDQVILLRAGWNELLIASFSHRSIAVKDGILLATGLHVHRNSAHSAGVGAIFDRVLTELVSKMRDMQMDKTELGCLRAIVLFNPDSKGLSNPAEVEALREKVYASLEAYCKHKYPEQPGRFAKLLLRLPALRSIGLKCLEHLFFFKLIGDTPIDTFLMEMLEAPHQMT
In short: as §1

[13] = target: Thyroid hormone receptor beta (Homo sapiens) (UniProt P10828); experiment: qHTS assay for small molecule antagonists of thyroid hormone receptor beta signaling (AID 588547; active = well fitted inhibition curve with a large enough effect in the signal ratio, with a control signal flat, not every such curve was filed as active; the % refers to the signal ratio;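 also: cells stimulated with 0.4 nM T3 agonist during compound exposure; series mostly up to about 77 µM; % is scaled to controls: 0 for no effect and ±100 for the full control effect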); conditions: TR-UAS-bla HEK293, beta-lactamase ratio, antagonist mode, 18 h
In short: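 Inhibition of T3-driven (0.4nM final) beta-lactamase reporter activity was measured over 0.59 nM to 92 uM compound after 18 h at 37 C. The cells were GripTite HEK293 TR-UAS-bla in charcoal/dextran-stripped serum, with CCF4 ratio read-out and IC50 from Hill fits.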

[14] = qHTS assay for small molecule agonists of the antioxidant response element (ARE) signaling pathway (AID 651741; active = well fitted activation curve with a large enough effect in the signal ratio; the % refers to the signal ratio; also: potency is read from the fitted curve at half-maximal effect; as to activation: % of control where 0% means no effect)
In short: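 Quantitative HTS in HepG2 cells stably expressing an ARE-beta-lactamase reporter; 16 h compound exposure at 37 C, followed by 2 h room-temperature incubation with LiveBLAzer B/G FRET substrate and fluorescence measurement.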

[15] = qHTS assay for small molecule activators of the nuclear factor-kappa B (NF-kB) signaling pathway (AID 651749; active = well fitted activation curve with a large enough effect in the signal ratio; the % refers to the signal ratio; also: series mostly up to about 77 µM; % of control where 0% means no effect); conditions: NF-kB-bla ME-180 cells, beta-lactamase FRET ratio, 16 h; stronger effect = higher value
In short: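 Readout: beta-lactamase reporter driven by an NF-kB response element, detected fluorescently as loss of FRET. Cells were the ME-180 line, treated 16 hr at 37C with pin-transferred compound.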

[16] = qHTS assay for environmental chemicals that activate the Aryl hydrocarbon Receptor (AhR) signaling pathway (AID 651777); conditions: 1A2-DRE human hepatoma cells, luciferase, 24 h; activation: stronger effect = higher value; also: % of control where 0% means no effect; nearly all actives have a fitted effect of over 15% in size
In short: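 Reporter gene assay: hepatoma cells with DRE/CYP1A2-luciferase, 24 hr compound incubation at 37 C, 5% CO2, luminescence after One-Glo (30 min, RT).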

[17] = target: Peroxisome proliferator-activated receptor alpha (Homo sapiens) (UniProt Q07869); experiment: qHTS assay for small molecule agonists of the peroxisome proliferator-activated receptor alpha (PPARalpha) signaling pathway (AID 651778); conditions: PathHunter PPARalpha complementation, chemiluminescence, 6 h; max response: stronger effect = higher value; also: % of control where 0% means no effect
Chain of Peroxisome proliferator-activated receptor alpha (Homo sapiens) (Q07869 whole entry, looked up): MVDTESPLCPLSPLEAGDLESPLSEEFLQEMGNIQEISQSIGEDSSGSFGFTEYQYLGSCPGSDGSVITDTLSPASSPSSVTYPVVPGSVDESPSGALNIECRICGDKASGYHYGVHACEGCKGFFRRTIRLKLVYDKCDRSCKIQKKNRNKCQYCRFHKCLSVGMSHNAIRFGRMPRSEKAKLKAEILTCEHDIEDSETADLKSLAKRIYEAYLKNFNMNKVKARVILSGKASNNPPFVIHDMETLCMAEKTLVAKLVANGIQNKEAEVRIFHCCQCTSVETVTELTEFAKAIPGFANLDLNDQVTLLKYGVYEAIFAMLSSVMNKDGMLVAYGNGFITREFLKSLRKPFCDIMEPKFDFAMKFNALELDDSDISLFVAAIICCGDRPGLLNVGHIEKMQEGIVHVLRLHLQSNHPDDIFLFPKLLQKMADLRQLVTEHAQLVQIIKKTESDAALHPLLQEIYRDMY
In short: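 Chemiluminescence from complemented enzyme reported PPARalpha activation in cells after 6 hr of compound treatment at 37 C. The detection reagent was incubated for 60 min at room temperature, and compounds were scored as agonists.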

[18] = qHTS assay for small molecule agonists of the antioxidant response element (ARE) signaling pathway measured by Nrf2-dependant transcriptional activity (AID 720636; active = well fitted curve in the direction sought with a large enough effect in the repeat runs; an effect the other way counts as inactive or inconclusive;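 also: HepG2 cells with an ARE-driven luciferase reporter; % of control where 0% means no effect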)
In short: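 Nrf2-dependent transcription is measured in ARE-luc HepG2 cells: compound is applied for 16 hr at 37 C after a 6 hr attachment period, and luciferase activity is quantified by luminescence using ONE-Glo.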

[19] = qHTS assay for small molecule agonists of the antioxidant response element (ARE) signaling pathway measured by Nrf2-dependant transcriptional activity - cell viability counter screen (AID 720653; active = well fitted curve in the direction sought with a large enough effect in the repeat runs; an effect the other way counts as inactive or inconclusive; also: % is scaled to controls: 0 for no effect and ±100 for the full control effect); conditions: ARE-bla HepG2 viability, CellTiter-Glo ATP luminescence, 16 h; max response: stronger effect = lower value
In short: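 Cytotoxicity counter screen: intracellular ATP quantified by CellTiter-Glo luminescence in the same ARE-bla HepG2 plates, after 16 h compound exposure and a 2 h beta-lactamase substrate step.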

[20] = target: Nuclear receptor subfamily 1 group I member 2 (Rattus norvegicus) (UniProt Q9R1A7); experiment: qHTS assay for small molecule activators of the rat pregnane X receptor (rPXR) signaling pathway (AID 651751; call rule not given here; also: 0% is about no effect); conditions: rPXR reporter cells, luciferase (One-Glo), 24 h
Chain of Nuclear receptor subfamily 1 group I member 2 (Rattus norvegicus) (Q9R1A7 whole entry, looked up): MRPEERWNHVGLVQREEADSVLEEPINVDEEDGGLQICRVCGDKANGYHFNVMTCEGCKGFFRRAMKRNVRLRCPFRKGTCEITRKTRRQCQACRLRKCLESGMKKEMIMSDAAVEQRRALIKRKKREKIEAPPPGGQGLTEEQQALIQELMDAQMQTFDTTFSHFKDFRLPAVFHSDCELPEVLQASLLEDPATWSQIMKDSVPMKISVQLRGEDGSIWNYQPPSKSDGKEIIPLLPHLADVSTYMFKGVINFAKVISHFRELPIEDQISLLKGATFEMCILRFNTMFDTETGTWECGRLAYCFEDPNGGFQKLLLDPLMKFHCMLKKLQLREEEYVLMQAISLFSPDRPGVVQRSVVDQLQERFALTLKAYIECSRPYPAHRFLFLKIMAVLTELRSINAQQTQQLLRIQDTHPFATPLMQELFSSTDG

N#C[C@@H](Cc1ccc(O)c(O)c1)C(=O)N1CCc2ccccc21
inactive: Potency [1] | Potency [2] | outcome [3] | outcome [4] | outcome [5]

COC(=O)C1=C(C)NC(C)=C(C(=O)OCCN(C)Cc2ccccc2)[C@@H]1c1cccc([N+](=O)[O-])c1
inactive: Potency [2] | outcome [3] | outcome [4] | outcome [5]
active: Potency [1] 3.16 µM

N#CC1=C(SCC(=O)c2ccccc2)NC2=C(C(=O)CCC2)C1c1ccco1 (stereo not given)
active: Potency [6] 10 µM

CC1(C)CCC(C)(C)c2cc(C(=O)Nc3ccc(C(=O)O)cc3)ccc21
2.34%: max response [11]
active: Potency [14] 61.1 µM
inactive: activation [7] -12.7% | outcome [8] | outcome [9] | outcome [10] | max response [12] -51.1% | activity change % (negative = inhibition) [13] 15.7% | activation [15] 1.76% | activation [16] -0.1% | max response [17] 0.0193% | Potency [18] | max response [19] -7.97% | max response [20] -9.44%

CC1(C)Cc2c(C#N)c(NCc3ccco3)nc(-c3ccco3)c2CO1
active: Potency [6] 2 µM

CC1CCC(C(C)C)C(O)C1 (stereo not given)
inactive: activation [7] 13.2% | outcome [8] | outcome [9] | outcome [10] | max response [12] 5.79% | activity change % (negative = inhibition) [13] -1.02% | Potency [14] | activation [15] -2.43% | activation [16] -1.72% | max response [17] -0.619% | Potency [18] | max response [19] 1.08% | max response [20] -4.79%
-12.2%: max response [11]

Source: PubChem BioAssay (NCATS)
